SMARCA2 act: increases SMARCA2 function in MMTV reporter cells | MG213 cells, MMTV-luciferase reporter, dexamethasone, overnight | activation, % at 9.1 µM | 1% of 370,000 active; in the data active means activation above about 7.8%;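 further: 0% = vehicle wells and 100% = reference activator wells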
MsrA inh: inhibits bovine methionine sulfoxide reductase A. 0.75% of 360,000 active. purified bovine MsrA, absorbance read-out. inhibition, % at 15.5 µM; in the data active means inhibition above about 4.5%;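 further: 0% = vehicle wells with enzyme and 100% = reference inhibitor wells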
bovine MsrA act: bovine methionine sulfoxide reductase A activation; purified bovine MsrA, absorbance read-out; 0.3% of 360,000 active; activation, % at 10.6 µM; in the data active means activation above about 7.5%;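 further: 0% = vehicle and 100% = reference activator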
KLK7 zymogen act: activators of human kallikrein-7 zymogen. purified proKLK7, EDANS-DABCYL substrate fluorescence; 100% is mature enzyme control, 0% vehicle. activation, % at 7 µM. 0.9% of 370,000 active. P49862;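 active means activation above the mean of all tested compounds plus 3 SD, computed per campaign excluding outliers beyond control limits, cut at about 13% in these data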
Target sequence (P49862 whole entry, looked up): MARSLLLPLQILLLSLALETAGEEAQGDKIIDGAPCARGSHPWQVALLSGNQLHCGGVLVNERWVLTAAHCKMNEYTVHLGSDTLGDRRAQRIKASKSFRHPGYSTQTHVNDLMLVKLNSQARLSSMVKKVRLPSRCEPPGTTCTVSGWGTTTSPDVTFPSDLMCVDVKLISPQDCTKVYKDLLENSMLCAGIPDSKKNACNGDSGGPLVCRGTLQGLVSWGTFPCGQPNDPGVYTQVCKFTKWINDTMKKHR
proKLK7 act conf: proKLK7 activation, confirmation; shares compounds with KLK7 zymogen act; purified proKLK7, EDANS-DABCYL substrate fluorescence; scaled: vehicle 0, mature enzyme 100; activation, % at 7 µM; 68% of 3,200 active;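 active means activation, as change over the incubation, above the mean of all tested compounds plus 3 SD, cut at about 13% in these data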
EDANS interfere: optically interferes with EDANS-DABCYL signal, flagging KLK7 hits | shares compounds with KLK7 zymogen act | EDANS-DABCYL substrate fluorescence interference, no enzyme, 4 h; solvent 0%, active enzyme control 100% | activation, % at 7 µM | 80% of 3,200 active;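 active means activation above the all-compound mean plus 3 SD, ignoring values outside control-based bounds, cut at about 4.8% in these data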;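 further: value is the 4 h activation minus the activation read at time zero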
K7 EDANS ctr: optically interferes with EDANS-DABCYL fluorescence, kallikrein-7 activator counter-screen | shares compounds with KLK7 zymogen act | EC50, µM | 20% of 250 active | EDANS-DABCYL peptide fluorescence interference, no enzyme | AID 720493;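 active means compounds that raise the fluorescence signal in this interference counterscreen, with EC50 at or below 10 µM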;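 further: intact quenched peptide substrate alone read at 355 nm excitation and 520 nm emission; signal is fluorescence gain from T0 to T4 after four hours at room temperature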
Starred values were filed as active, the others as inactive. Rows were chosen to be rich in hits. Some 2.8% of all compounds tested hit in one or more screens of this group.

How did CCCc1cc(NCCOCCO)n2c(nc3ccccc32)c1C#N do in these assays?
SMARCA2 act: 0; MsrA inh: 1; bovine MsrA act: -6; KLK7 zymogen act: 45*; proKLK7 act conf: 42*; EDANS interfere: 27*; K7 EDANS ctr: >70

Results for C=CCn1c(-c2cccs2)nc2nc3ccccc3nc21 ?
SMARCA2 act: 2; MsrA inh: 2; bovine MsrA act: -2; KLK7 zymogen act: 22*; proKLK7 act conf: 70*; EDANS interfere: 82*

How did O=C(/C=C/Nc1ccc(F)c(F)c1)c1ccc(Br)cc1 do in these assays?
SMARCA2 act: 3; MsrA inh: 1; bovine MsrA act: -3; KLK7 zymogen act: -6

Results for COc1ccc2oc(-c3ccco3)cc(=O)c2c1 ?
SMARCA2 act: 3; MsrA inh: 3; bovine MsrA act: -2; KLK7 zymogen act: 57*; proKLK7 act conf: 74*; EDANS interfere: 71*

How did CCCc1cc(NCCCCO)n2c(nc3ccccc32)c1C#N do in these assays?
SMARCA2 act: -2; MsrA inh: 3; bovine MsrA act: 1; KLK7 zymogen act: 25*; proKLK7 act conf: -20; EDANS interfere: -12

What do the screens show for `COC(=O)[C@H](CO)N1C(=O)[C@@H]2[C@H](C1=O)C1C=C[C@H]2C1`?
SMARCA2 act: -2; MsrA inh: -1; bovine MsrA act: -6; KLK7 zymogen act: 0

What do the screens show for `CCc1cc2c(=O)nc3n(c2s1)Cc1ccccc1/C3=C(/O)c1ccc(F)cc1`?
SMARCA2 act: 1; MsrA inh: 0; bovine MsrA act: -3; KLK7 zymogen act: 23*; proKLK7 act conf: 65*; EDANS interfere: 68*

What do the screens show for `Cc1ccc(Cc2c(-c3cccc(Br)c3)nc3c4ccccc4ccn23)cc1`?
SMARCA2 act: -1; MsrA inh: 0; KLK7 zymogen act: -7

How did CC(C)(C)C(C(=O)NC1CCCC1)N1CCN(c2ncccc2C#N)CC1 (stereo not given) do in these assays?
SMARCA2 act: -3; MsrA inh: -1; KLK7 zymogen act: 4

What do the screens show for `c1ccc2c(c1)NC1(CCCCC1)n1c-2nc2ccccc21`?
SMARCA2 act: 1; MsrA inh: 0; bovine MsrA act: -13; KLK7 zymogen act: 63*; proKLK7 act conf: 7; EDANS interfere: 12*

How did C=CCn1c(=N)c(C(=O)NCCCOC)cc2c(=O)n3cc(C)ccc3nc21 do in these assays?
SMARCA2 act: 2; MsrA inh: 3; bovine MsrA act: -3; KLK7 zymogen act: 143*; proKLK7 act conf: 58*; EDANS interfere: 62*

What do the screens show for `CN(C)c1ccc(C(=O)/C=C/c2ccc(Br)cc2)cc1`?
SMARCA2 act: 5; MsrA inh: 1; bovine MsrA act: -3; KLK7 zymogen act: 0

Results for c1ccc(CCNc2ccnc3cc4ccccc4cc23)cc1 ?
SMARCA2 act: -7; MsrA inh: 1; bovine MsrA act: -1; KLK7 zymogen act: 32*; proKLK7 act conf: -36; EDANS interfere: -52

What do the screens show for `COC(=O)[C@@]12C[C@@H](CC(=O)NCc3cccc4ccccc34)C(=O)N(Cc3ccco3)C1=CCC(C)(C)C2`?
SMARCA2 act: -2; MsrA inh: 0; KLK7 zymogen act: 0

Results for CCOc1nc(N=C(N)N)nc2c(C)cccc12 ?
SMARCA2 act: -1; MsrA inh: 1; bovine MsrA act: 0; KLK7 zymogen act: 21*; proKLK7 act conf: 12; EDANS interfere: 17*

How did CC1(C)OC(=O)C2=C(C[C@@H](C3CCCC3)O[C@H]2CCc2cccc(Cl)c2)O1 do in these assays?
SMARCA2 act: -1; MsrA inh: 0; bovine MsrA act: -1; KLK7 zymogen act: -1

Results for O=C(Nc1ccc(Cl)c(Cl)c1)C1CCN(c2nnc(-n3cccc3)s2)CC1 ?
SMARCA2 act: -2; KLK7 zymogen act: 1

How did C/C(CC(=O)Nc1ccc(Cl)c(C(F)(F)F)c1)=N\NC(=O)c1ccccc1O do in these assays?
SMARCA2 act: -1; MsrA inh: 1; bovine MsrA act: -6; KLK7 zymogen act: -3

Compound activity as filed in PubChem BioAssay.
